Only some compounds are listed: those with a hit (about 7.7% of all), similar ones and a draw of the others.
NOMO-1 viab: STK33 inhibitor candidate reducing NOMO-1 cell viability. NOMO-1 AML viability, CellTiter-Glo luminescence, 72 h. inhibition, % (no concentration beside the values). hit rate 7.5% among 37,000; in the data active = inhibition above about 80%
PD-1 reversal: reversal of PD-1 mediated T-cell inhibition; primary human CD4 T cells, PD-L1 beads, CellTiter-Glo 96 h; activation, % (test concentration not listed); 29,000 tested, under 10 active; call rule not given here;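 note: 0% = median vehicle wells and 100% = positive control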
Hedgehog inh: Sonic Hedgehog pathway inhibition. inhibition, % (test concentration not listed). hit rate 2.1% among 22,000. Shh-LIGHT2 Gli-luciferase reporter, 30 h;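 active = mean inhibition across valid replicates above about 65%, limit read from the data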;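 note: pathway switched on by Shh-conditioned medium diluted 1 in 25 in low serum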
Starred values were filed as active, the others as inactive; ? = inconclusive; . = no result shown.

SMILES	NOMO-1 viab	PD-1 reversal	Hedgehog inh
COc1ccc(NC(=O)Nc2ccc3c(c2)C(=O)N([C@H](C)CO)C[C@H](C)[C@@H](CN(C)Cc2ccc(Cl)c(Cl)c2)O3)cc1	27.6	-0.8	11.4
Cc1ccc(S(=O)(=O)Nc2ccc3c(c2)CC(=O)N([C@H](C)CO)C[C@@H](C)[C@H](CN(C)Cc2ccc(Oc4ccccc4)cc2)O3)cc1	?	-4.1	-22.1
COC(=O)CCS(=O)(=O)c1cccc2c(S(=O)(=O)CCC(=O)OC)cccc12	124.2*	0.2	-7.4
CCC(=O)NC(c1ccccc1OC)c1c(O)ccc2ccccc12 (configuration not stated)	50.8	-1.7	.
Cc1ccc(S(=O)(=O)N(C)C[C@@H]2Oc3c(NC(=O)NC4CCCCC4)cccc3C(=O)N([C@@H](C)CO)C[C@@H]2C)cc1	26.4	.	100.4*
COc1ccc(NC(=O)Nc2ccc3c(c2)CC(=O)N([C@H](C)CO)C[C@@H](C)[C@@H](CN(C)Cc2ccc(Cl)c(Cl)c2)O3)cc1	114.5*	-2.8	23.4
CCOC(=O)c1c(C(C)(C)C)oc2ccc(OCC(=O)OC)cc12	28.2	1.2	-24.9
C[C@@H]1CN([C@@H](C)CO)C(=O)c2cccc(NC(=O)CCCCCC(=O)Nc3ccccc3N)c2O[C@H]1CN(C)C	32.5	-0.4	.
CCOc1ccc2nc(NS(=O)(=O)c3ccc(C)c([N+](=O)[O-])c3)sc2c1	7.9	1.7	.
COC(=O)c1ccccc1NC(=O)CN(C)S(=O)(=O)c1c(C)cc(C)cc1C	-1.0	-0.6	.
C[C@H](CO)N1C[C@H](C)[C@@H](CN(C)Cc2ccc(Cl)c(Cl)c2)Oc2c(NC(=O)Nc3ccc(C(F)(F)F)cc3)cccc2C1=O	108.6*	-4.4	-34.6
COc1ccc(S(=O)(=O)Nc2ccc3c(c2)CC(=O)N([C@@H](C)CO)C[C@H](C)[C@@H](CN(C)Cc2ccc(C(=O)Nc4ccccc4N)cc2)O3)cc1	45.3	-1.0	.
C[C@@H]1CN([C@@H](C)CO)C(=O)Cc2cc(NC(=O)CCC(F)(F)F)ccc2O[C@@H]1CN(C)Cc1ccc(Cl)c(Cl)c1	124.2*	-8.2	3.1
C[C@@H]1CN([C@H](C)CO)C(=O)Cc2cc(NC(=O)Cc3cn(C)c4ccccc34)ccc2O[C@H]1CN(C)Cc1ccc(Cl)c(Cl)c1	114.9*	-1.2	-9.0
COc1cccc(CN2CCN(C(=O)c3cccs3)CC2)c1	1.9	0.1	.
CC1CCC2(NC1)OC1CC3C4CC=C5CC(O[C@@H]6O[C@H](CO)[C@@H](O[C@@H]7O[C@@H](C)[C@H](O)[C@@H](O)[C@H]7O)[C@H](O)[C@H]6O)CCC5(C)C4CCC3(C)C1C2C (some centres not stated)	6.8	0.9	6.0
C#CCN1C(=O)C(O)(CC(=O)c2ccc(C)o2)c2ccccc21 (configuration not stated)	120.3*	-0.7	.
COc1ccc(CN(C)C[C@H]2Oc3ccc(NC(=O)Nc4ccc(OC)cc4)cc3CC(=O)N([C@@H](C)CO)C[C@H]2C)cc1	1.4	.	13.4
COc1ccc(CN(C)C[C@@H]2Oc3ccc(NS(=O)(=O)c4cccs4)cc3C(=O)N([C@H](C)CO)C[C@@H]2C)cc1	10.1	-0.9	18.4
CC(C)Cc1c(O)nc(SCC(=O)NC(C)(C)C)[nH]c1=O	-5.2	0.3	-24.4
COc1ccc(N(CC(=O)Nc2ccccc2-c2ccccc2)S(C)(=O)=O)cc1	-0.4	0.1	.
CCN(C(=O)CSc1nc2sc(C)c(C)c2c(=O)n1-c1ccccc1)c1ccccc1	43.5	.	.
CC1CCCC[C@H]2C(=O)C=C[C@H](O)[C@@H]2CC(=O)O1 (some centres not stated)	108.0*	-15.6	35.5
C[C@@H]1O[C@@H](O[C@H]2CC[C@@]3(C)C(CC[C@]4(C)C3CC=C3C5CC(C)(C)CC[C@]5(C(=O)O[C@@H]5O[C@H](CO)[C@@H](O)[C@H](O)[C@H]5O)CC[C@]34C(=O)O)C2(C)C)[C@H](O)[C@H](O)[C@H]1O (some centres not stated)	15.5	0.9	-4.7
Cc1ccc(N(CC(=O)Nc2cc(Cl)ccc2C)S(C)(=O)=O)c(C)c1	14.3	1.1	.
SMILES	NOMO-1 viab	PD-1 reversal	Hedgehog inh
C[C@H](CO)N1C[C@H](C)[C@@H](CN(C)Cc2ccc(-c3ccccc3)cc2)Oc2c(NC(=O)CCCCCC(=O)Nc3ccccc3N)cccc2C1=O	125.0*	-1.9	.
CCc1cc(C(=O)OC)c(NC(=O)c2cc(-c3ccccn3)nc3ccc(Cl)cc23)s1	-15.8	1.8	.
CN(C)S(=O)(=O)c1ccc(C(=O)Nc2nc3c(s2)CCc2ccccc2-3)cc1	113.4*	-1.5	.
Cc1cccc(N2C(=O)CC(SCc3nc4ccccc4[nH]3)C2=O)c1 (configuration not stated)	16.5	-2.3	.
COC(=O)c1ccc(NC(=O)CC2Sc3ccc(C(F)(F)F)cc3NC2=O)cc1 (configuration not stated)	66.3	1.0	.
C[C@@H]1CN([C@H](C)CO)C(=O)c2cc(NC(=O)Cc3cn(C)c4ccccc34)ccc2O[C@@H]1CN(C)Cc1ccc(Cl)c(Cl)c1	111.7*	-2.8	23.6
Cc1cc(C)cc(Sc2ccc3nnc(-c4ccccc4)n3n2)c1	122.3*	-5.2	67.2*
C[C@@H]1CN([C@@H](C)CO)C(=O)c2cccc(NC(=O)Nc3ccc(C(F)(F)F)cc3)c2O[C@@H]1CN(C)Cc1ccc(Cl)c(Cl)c1	?	-2.7	2.2
COc1ccc(OC)c(CCCCc2cc(OC)ccc2OC)c1	14.8	0.2	1.7
C[C@@H]1CN([C@H](C)CO)C(=O)c2cccc(NC(=O)CCCCCC(=O)Nc3ccccc3N)c2O[C@@H]1CN(C)Cc1ccc2c(c1)OCO2	68.4	0.3	.

Source: PubChem BioAssay
